These results are taken from PubChem BioAssay.

Assay [1] in a line: inhibitors of TNFa-induced NFkB p65 translocation, primary screen, imaging, HUVEC, MLSMR starter and 10KST1 sets (AID 438;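 active = inhibition above 20% together with a positive visual image hit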;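 note: compound added about 3h40 before a 20 min TNFalpha stimulation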;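 for inhibition: signal is the nuclear over cytoplasmic p65 intensity ratio per well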). To be noted: HUVEC TNFa-induced p65 nuclear translocation; cell count: measured here: nuclei count (cytotoxicity indicator), at 2.08 µM; inhibition: at 2 µM, stronger effect = higher value, 0% TNFa-plus-vehicle, 100% no-TNFa wells.
A short description of assay [2]: inhibitors of mutant huntingtin aggregation, primary screen, imaging, exon1htt(103Q)mCFP cells, high-content imaging (AID 483;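 active = visual image review flags a hit and inhibition of aggregation exceeds 20%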;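 note: compound exposure lasted 3 days before fixation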;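 for nuclei count: percent of the per-plate median nuclei count of sample wells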). The conditions noted are these: exon1htt(103Q)mCFP cell line, aggregate imaging, at 2 µM; inhibition of aggregation: stronger effect = higher value; nuclei count: measured here: cell count, toxicity.
A short description of assay [3]: inhibitors of E-selectin induction by TNFa, primary screen, imaging, HUVEC, immunofluorescence, MLSMR starter and 10KST1 sets (AID 487;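 active = visually confirmed hit in the image check and inhibition above 20%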;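 for inhibition: signal is fraction of cell area covered by stained E-selectin grains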;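 for nuclei count: 100% = median nuclei count of all wells on the same plate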). The conditions noted are these: HUVEC TNFalpha-induced E-selectin immunofluorescence imaging, at 2 µM; inhibition: stronger effect = higher value; nuclei count: measured here: cell number, toxicity.
For assay [4], the target named is Voltage-gated potassium channel subunit beta-2 (Rattus norvegicus) (UniProt P62483). Put plainly: KvBeta enzyme negative modulators, primary screen, biochemical, NADPH fluorescence (AID 622;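 active = fluorescence slope higher than the sample average by over 3 SD, cut at about -0.22 in these data, passing the limit was not always enough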;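 note: slope of raw intensity against log time taken from 70 to 1610 s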). To be noted: recombinant KvBeta, 4-cyanobenzaldehyde reduction, at 10 µM, stronger effect = higher value.
Sequence of Voltage-gated potassium channel subunit beta-2 (Rattus norvegicus) (P62483 whole entry, looked up): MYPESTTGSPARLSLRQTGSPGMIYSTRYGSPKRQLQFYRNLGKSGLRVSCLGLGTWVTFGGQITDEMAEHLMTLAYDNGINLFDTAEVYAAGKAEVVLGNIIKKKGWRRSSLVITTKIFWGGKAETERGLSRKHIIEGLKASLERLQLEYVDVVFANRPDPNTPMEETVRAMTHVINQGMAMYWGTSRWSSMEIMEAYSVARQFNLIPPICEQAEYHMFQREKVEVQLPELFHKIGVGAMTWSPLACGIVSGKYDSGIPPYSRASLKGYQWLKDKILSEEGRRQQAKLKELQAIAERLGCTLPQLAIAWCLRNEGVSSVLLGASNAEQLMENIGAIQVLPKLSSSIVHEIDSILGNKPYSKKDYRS
Assay [5] has the same target. Put plainly: KvBeta positive modulators, primary screen, biochemical, NADPH fluorescence (AID 623;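 active = NADPH fluorescence slope more negative than the mean of all samples by about 3 SD, 99.7% confidence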;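 note: fluorescence intensity change per second fitted from 20 to 320 s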). To be noted: Recombinant KvBeta, NADPH fluorescence decrease slope, 10 min; at 10 µM; stronger effect = lower value.
Assay [6] deals with Alpha-2C adrenergic receptor (Homo sapiens) (UniProt P18825). Put plainly: modulators of alpha2C/GIRK thallium flux, primary screen, cell-based, HEK293 alpha2C/GIRK1/2 (AID 624).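 Note: slope of fluorescence ratio to pre-addition baseline per second over 15 to 24 s.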 To be noted: thallium flux BTC fluorescence, at 10 µM, actives lie on both sides.
Sequence of Alpha-2C adrenergic receptor (Homo sapiens) (P18825 whole entry, looked up): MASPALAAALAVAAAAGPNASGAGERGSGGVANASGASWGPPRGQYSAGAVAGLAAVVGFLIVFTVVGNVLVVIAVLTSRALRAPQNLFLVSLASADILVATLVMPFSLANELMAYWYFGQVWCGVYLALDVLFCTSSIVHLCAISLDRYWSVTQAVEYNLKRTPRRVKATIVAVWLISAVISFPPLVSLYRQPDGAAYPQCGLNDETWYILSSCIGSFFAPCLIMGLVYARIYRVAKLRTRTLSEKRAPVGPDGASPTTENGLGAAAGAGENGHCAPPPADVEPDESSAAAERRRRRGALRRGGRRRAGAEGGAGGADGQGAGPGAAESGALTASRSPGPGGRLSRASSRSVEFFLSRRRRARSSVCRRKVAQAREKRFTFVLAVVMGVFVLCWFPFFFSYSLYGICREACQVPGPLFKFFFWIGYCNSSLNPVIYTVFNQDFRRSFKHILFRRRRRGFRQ
The nature of assay [7]: inhibitors of Sendai virus-induced IRF3 signaling, primary screen, TLR/RLR signaling modifier project, cell-based, Sendai virus stimulus, luciferase, 10K MLSCN set (AID 602276;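 active = inhibition at or above 50% at 10 µM; inactive = inhibition below 50%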;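 note: firefly luciferase from ISG56 promoter only with Renilla not read in this screen; 0% = Sendai virus plus DMSO and 100% = medium plus DMSO without virus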). To be noted: HEK293 RL24 IRF3 luciferase reporter, at 10 µM, stronger effect = higher value.
The nature of assay [8]: inhibitors of poly I:C-induced TLR3 signaling, primary screen, cell-based, poly I:C stimulus, luciferase, 10K MLSCN set (AID 602277;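 active = inhibition of the reporter signal at or above 50%; inactive = inhibition below 50%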). To be noted: HEK293-TLR3 RL24 IRF3 luciferase reporter, at 10 µM, stronger effect = higher value.

The source made the active and inactive calls.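 Rule for the calls, unless noted: active = fluorescence slope after compound addition differing from the mean of all screened samples at 99.7% confidence, in either direction; inactive = the rest.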

Turning to `CCCCOCCCNC(=O)c1cccs1`, the cell count in assay [1] came to 471. Moreover, the inhibition in assay [1] is 4.5% (inactive); in assay [3], -392% (inactive); in assay [7], 5.11% (inactive); in assay [8] it was 25.1% (inactive). The inhibition of aggregation in assay [2] is -4.3% (inactive). In addition, the nuclei count in assay [2] was found to be 103%; in assay [3], 139%. Also, the fluorescence slope in assay [4] is -0.443 (inactive). In assay [5], the NADPH fluorescence slope was -2.3e-05 (inactive). Also, the slope in assay [6] was 0.00349 (inactive).
Regarding `Cc1nn(CC(O)Cn2c3c(c4ccccc42)CCN(C)C3=O)c(C)c1Br` (centres undefined), the cell count in assay [1] came out at 363. Further, the inhibition is -4.7% (inactive) in assay [1], 45.5% (inactive) in assay [3], 21.6% (inactive) in assay [7] and 21.9% (inactive) in assay [8]. Moreover, in assay [2], the inhibition of aggregation was 10.5% (inactive). The nuclei count worked out at 101% in assay [2] and 75.2% in assay [3]. In assay [4], the fluorescence slope is -0.427 (inactive). Moreover, the NADPH fluorescence slope in assay [5] was -3e-05 (inactive). In assay [6], the slope was 0.00532 (inactive).
Take `Cc1onc(-c2ccccc2)c1C(=O)Nc1ccc(S(=O)(=O)N2CCCCC2)cc1`: the cell count in assay [1] turned out to be 786. For the same molecule, the inhibition in assay [1] was 7.8% (inactive); in assay [3], -35.5% (inactive); in assay [7] it was 15.1% (inactive); in assay [8] it was 32.9% (inactive). The inhibition of aggregation in assay [2] is -10.9% (inactive). The values for the nuclei count in assay [2] and in assay [3] were 97.3% and 108%, respectively. Moreover, the fluorescence slope in assay [4] was -0.599 (inactive). Besides, in assay [5], the NADPH fluorescence slope is -5.5e-06 (inactive). Moreover, the slope in assay [6] was 0.00592 (inactive).
`Cc1cc(NS(=O)(=O)c2ccccc2)no1`: in assay [1], the cell count was found to be 662. Besides, the inhibition in assay [1] was -5.5% (inactive); in assay [3], -72.8% (inactive); in assay [7], 11.7% (inactive); in assay [8], 28.5% (inactive). In assay [2], the inhibition of aggregation was -5.5% (inactive). Besides, the nuclei count was determined as 97% in assay [2] and 122% in assay [3]. Further, in assay [4], the fluorescence slope was -0.56 (inactive). In addition, in assay [5], the NADPH fluorescence slope was -5.2e-05 (inactive). Moreover, the slope in assay [6] is 0.00728 (inactive).
Consider `Cc1ccc(-c2noc(CN3C(C)CCCC3C)n2)cc1` (centres undefined), for which the cell count in assay [1] was 483. The inhibition is 2.1% (inactive) in assay [1], -26.4% (inactive) in assay [3], 2.73% (inactive) in assay [7] and 0.396% (inactive) in assay [8]. The inhibition of aggregation in assay [2] is -5.2% (inactive). The nuclei count is 75.4% in assay [2] and 101% in assay [3]. In addition, in assay [4], the fluorescence slope was -0.531 (inactive). Also, in assay [5], the NADPH fluorescence slope was -1.6e-05 (inactive). Moreover, the slope in assay [6] was 0.00754 (inactive).
Take `O=C(Cn1cnc2c(nnn2Cc2ccccc2)c1=O)c1ccc(Cl)cc1`: the cell count in assay [1] was 561. Moreover, the inhibition in assay [1] was 8.2% (inactive); in assay [3] it was -22% (inactive); in assay [7], 11.9% (inactive); in assay [8] it was 21.3% (inactive). For the same molecule, in assay [2], the inhibition of aggregation was -6.2% (inactive). The results for the nuclei count in assay [2] and in assay [3] were 86.3% and 108%, respectively. In assay [4], the fluorescence slope is -0.591 (inactive). In addition, the NADPH fluorescence slope in assay [5] is -4.2e-06 (inactive). Further, the slope in assay [6] was 0.00679 (inactive).
Take `OC(CNCC1COc2ccccc2O1)COCc1cccs1` (centres undefined): the cell count in assay [1] was 615. Further, the inhibition in assay [1] is 0.8% (inactive); in assay [3], -133% (inactive); in assay [7] it was -3.3% (inactive); in assay [8] it was 2.31% (inactive). Moreover, in assay [2], the inhibition of aggregation was -9.6% (inactive). Besides, the values for the nuclei count in assay [2] and in assay [3] were 105% and 131%, respectively. Further, in assay [4], the fluorescence slope was -0.568 (inactive). Moreover, the NADPH fluorescence slope in assay [5] was 6.2e-06 (inactive). Further, the slope in assay [6] is 0.00544 (inactive).
`COc1cc(OC)c(C2N(C)c3ccccc3N2C)cc1OC`: in assay [1], the cell count is 403. Also, the inhibition in assay [1] is 1.7% (inactive); in assay [3], -64.6% (inactive); in assay [7], -3.76% (inactive); in assay [8] it was 26.3% (inactive). The inhibition of aggregation in assay [2] is -0.8% (inactive). In addition, the nuclei count in assay [2] worked out at 111%; in assay [3], 105%. Also, the fluorescence slope in assay [4] is -0.502 (inactive). Further, the NADPH fluorescence slope in assay [5] was -1.1e-05 (inactive). For the same molecule, the slope in assay [6] is 0.00623 (inactive).
Take `COc1ccc(OC)c(C(=O)c2coc3ccc(O)c(CN4CCOCC4)c23)c1`: the cell count in assay [1] turned out to be 282. Moreover, the inhibition is 2.9% (inactive) in assay [1], -28.2% (inactive) in assay [3], 6.31% (inactive) in assay [7] and 23% (inactive) in assay [8]. Also, the inhibition of aggregation in assay [2] is -12.4% (inactive). Further, the nuclei count came out at 120% in assay [2] and 109% in assay [3]. In assay [4], the fluorescence slope was -0.561 (inactive). For the same molecule, the NADPH fluorescence slope in assay [5] is -9.1e-06 (inactive). Moreover, the slope in assay [6] was 0.00423 (inactive).
Consider `CN1CCN(Cc2nc3c(c(=O)n(C)c(=O)n3C)n2Cc2ccccc2Cl)CC1`, for which, in assay [1], the cell count is 746. Further, the inhibition was -15.7% (inactive) in assay [1], -14.4% (inactive) in assay [3], 4.15% (inactive) in assay [7] and 45.1% (inactive) in assay [8]. Also, the inhibition of aggregation in assay [2] is 4.7% (inactive). In addition, the nuclei count in assay [2] was 100%; in assay [3], 105%. In addition, the fluorescence slope in assay [4] was -0.409 (inactive). In assay [5], the NADPH fluorescence slope is -2e-05 (inactive). Also, the slope in assay [6] is 0.00482 (inactive).
Consider `CCOC(=O)C1CCN(Cc2ccc(F)c(Br)c2)CC1`, for which the cell count in assay [1] came to 313. For the same molecule, the inhibition in assay [1] is 3.4% (inactive); in assay [3], -156% (inactive); in assay [7] it was 9.36% (inactive); in assay [8] it was 20.4% (inactive). In assay [2], the inhibition of aggregation is -23.7% (inactive). The figures for the nuclei count in assay [2] and in assay [3] were 110% and 140%, respectively. Further, in assay [4], the fluorescence slope is -0.414 (inactive). Also, the NADPH fluorescence slope in assay [5] was 2e-06 (inactive). In addition, in assay [6], the slope was 0.00431 (inactive).
As for `O=C(COc1ccccc1)NCC(c1cccs1)N1CCOCC1` (centres undefined), the cell count in assay [1] came out at 412. The inhibition in assay [1] was 9% (inactive); in assay [3], -82.3% (inactive); in assay [7], -14.3% (inactive); in assay [8], -11.6% (inactive). In addition, the inhibition of aggregation in assay [2] was 2% (inactive). In addition, the nuclei count came to 101% in assay [2] and 112% in assay [3]. The fluorescence slope in assay [4] is -0.453 (inactive). For the same molecule, the NADPH fluorescence slope in assay [5] is 0.000103 (inactive). The slope in assay [6] was 0.00649 (inactive).
Turning to `CC1=C(C(=O)OCC(C)C)C(c2cc3c(cc2Br)OCO3)NC(=O)N1C` (centres undefined), the cell count in assay [1] was found to be 425. For the same molecule, the inhibition in assay [1] was -3.6% (inactive); in assay [3] it was -103% (inactive); in assay [7], 11.4% (inactive); in assay [8] it was 34.6% (inactive). In addition, the inhibition of aggregation in assay [2] is -13.3% (inactive). Moreover, the nuclei count was 98.5% in assay [2] and 118% in assay [3]. Moreover, in assay [4], the fluorescence slope was -0.44 (inactive). Also, the NADPH fluorescence slope in assay [5] was -3.6e-05 (inactive). Also, in assay [6], the slope was 0.00323 (inactive).
`COc1ccc(C2CC(c3cccs3)n3nc(N)nc3N2)cc1` (centres undefined): in assay [1], the cell count came to 619. The inhibition was -6.3% (inactive) in assay [1], -38.1% (inactive) in assay [3], -3.14% (inactive) in assay [7] and -18.2% (inactive) in assay [8]. Moreover, the inhibition of aggregation in assay [2] was 7.8% (inactive). Besides, the nuclei count in assay [2] came to 122%; in assay [3], 118%. Besides, the fluorescence slope in assay [4] was -0.533 (inactive). In assay [5], the NADPH fluorescence slope is -1.5e-05 (inactive). Besides, the slope in assay [6] is 0.00849 (inactive).
